According to PubChem BioAssay (NCI):
About 83,000 compounds went through this panel and 20% of them were active in at least one assay; those are over-represented in the sample as a whole.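 Negative percent growth values reflect cell death: -40 means 40% of the cells present at the start died, and -100 means all died.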 The source made the active and inactive calls. Rule for the calls: active = growth percent below 10; inactive = the rest.

Tests used:
Assay in all cases: NCI-60 one-dose screen, 48 h (100 = growth as untreated, 0 = no growth, -100 = all killed)
[1] = system: SR leukemia; conditions: 10 µM unless noted
[2] = system: RPMI-8226 leukemia; conditions: 10 µM unless noted
[3] = system: OVCAR-8 ovarian; conditions: 10 µM unless noted
[4] = system: OVCAR-5 ovarian; conditions: 10 µM unless noted
[5] = system: OVCAR-4 ovarian; conditions: 10 µM unless noted
[6] = system: SK-OV-3 ovarian; conditions: 10 µM unless noted
[7] = system: IGROV1 ovarian; conditions: 10 µM unless noted
[8] = system: OVCAR-3 ovarian; conditions: 10 µM unless noted
[9] = system: HS 578T breast; conditions: 10 µM
[10] = system: T-47D breast; conditions: 10 µM unless noted
[11] = system: BT-549 breast; conditions: 10 µM unless noted
[12] = system: MDA-MB-435 melanoma; conditions: 10 µM unless noted
[13] = system: SW-620 colon; conditions: 10 µM unless noted
[14] = system: MCF7 breast; conditions: 10 µM unless noted
[15] = system: HCT-116 colon; conditions: 10 µM unless noted
[16] = system: HCC-2998 colon; conditions: 10 µM unless noted
[17] = system: KM12 colon; conditions: 10 µM unless noted

Measured: growth

Cc1nc2ccc(Nc3nc(Cl)nc(N4CCOCC4)n3)cc2n1Cc1ccccc1
inactive: [1] 18.5% | [2] 74.4% | [3] 44% | [4] 104% | [5] 126% | [6] 93.7% | [8] 98.4% | [9] 81.4% | [10] 40.6% | [11] 83.7% | [12] 110% | [13] 70.4% | [14] 64.7% | [15] 81.2% | [17] 95.8%
active: [7] -1.16% | [16] 0.667%

COc1cc(C2CC(c3cccc(Nc4ccnc5cc(Cl)ccc45)c3)=NN2c2ccc(Cl)cc2)cc(OC)c1OC (configuration not stated)
inactive: [1] 55.9% | [2] 47.8% | [3] 55.2% | [4] 80.2% | [5] 115% | [6] 92.2% | [7] 39.7% | [8] 83.3% | [9] 64.8% | [10] 30.8% | [11] 81.7% | [13] 37.3% | [14] 54.8% | [15] 53% | [16] 87.3% | [17] 33.9%
active: [12] 8.15%

Cc1nc2ccc(Nc3nc(N4CCOCC4)nc(N4CCN(C)CC4)n3)cc2n1Cc1ccccc1
inactive: [1] 24.9% | [2] 65.4% | [3] 93.6% | [4] 101% | [5] 112% | [6] 96.2% | [7] 98.2% | [8] 94.7% | [9] 69.3% | [10] 91.9% | [11] 66.1% | [12] 91% | [13] 96.9% | [14] 82.6% | [15] 71.3% | [16] 96.3% | [17] 93.2%

CCn1c(CN2CCN(Cc3ccccc3)CC2)nc2cc(NC(=O)c3cccs3)ccc21
active: [1] -9.71% | [2] -27.6% | [3] -61.8% | [4] 4.74% | [5] -51.2% | [6] -95.1% | [7] -83% | [8] -94.5% | [9] -25.3% | [10] -62.5% | [11] -30.9% | [12] -89% | [13] -82.8% | [14] -88.1% | [15] 0.264% | [16] -88.9% | [17] -93.5%

COc1cc(C(=O)/C=C/c2cn(-c3ccccc3)nc2-c2cccc(Nc3ccnc4cc(Cl)ccc34)c2)cc(OC)c1OC
inactive: [2] 47.2% | [3] 78.5% | [4] 112% | [5] 127% | [6] 115% | [7] 93.2% | [8] 132% | [9] 102% | [10] 95.4% | [11] 93.3% | [12] 66.9% | [13] 99.1% | [14] 71.2% | [15] 68.1% | [16] 108% | [17] 93.5%
active: [1] 3.48%

FC(F)(F)C1=NNC(c2ccc3ccccc3c2)=NN1
inactive: [1] 95% | [2] 94% | [3] 97.4% | [4] 96.9% | [5] 96.2% | [6] 104% | [7] 103% | [8] 101% | [9] 95.9% | [10] 96.7% | [11] 107% | [12] 102% | [13] 97.9% | [14] 88.7% | [15] 100% | [16] 118% | [17] 93.7%

CCOC(=O)c1ccc(NC(=O)NC2=NCCS2)cc1
active: [8] -53.7%
inactive: [1] 17.6% | [2] 13.9% | [3] 27.1% | [4] 96.5% | [5] 70.6% | [6] 11.5% | [7] 21.5% | [9] 42.7% | [10] 35.8% | [11] 24.2% | [12] 48.3% | [13] 77.8% | [14] 33.4% | [15] 93% | [16] 45% | [17] 15.5%

O=C(NCC(c1ccsc1)N1CCCCCC1)c1ccc(C(F)(F)F)cc1 (configuration not stated)
inactive: [1] 85.8% | [2] 88.8% | [3] 102% | [4] 106% | [5] 94.6% | [6] 109% | [7] 96.8% | [8] 103% | [9] 102% | [10] 91.7% | [11] 99.8% | [12] 91.8% | [13] 96.6% | [14] 94.5% | [15] 88.9% | [16] 102% | [17] 76.8%

CNCCCNc1ccnc2cc(Cl)ccc12
inactive: [4] 13.1%
active: [1] 3.67% | [2] -12.3% | [3] 1.62% | [5] -21.3% | [6] 5.19% | [7] -21.7% | [8] -31.2% | [9] -3.8% | [10] -5.41% | [11] -10.3% | [12] -98% | [13] -23.3% | [14] 2.35% | [15] 3.6% | [17] 0.517%

COc1ccc(-c2nc3ccc(Cc4ccc5nc(-c6ccc(OC)cc6)[nH]c5c4)cc3[nH]2)cc1
active: [7] -16.9% | [8] -21.9% | [14] -13.5%
inactive: [1] 38.8% | [2] 18.5% | [3] 15.1% | [4] 91.2% | [5] 11.4% | [6] 97.3% | [9] 73.1% | [10] 20.8% | [11] 84.5% | [12] 35.3% | [13] 31.2% | [15] 39.4% | [16] 35.8% | [17] 49.1%

COc1cccc(NC(=O)[C@H](C(C)C)n2c(=O)[nH]c3ccccc3c2=O)c1
inactive: [1] 95.8% | [2] 98.6% | [3] 96.9% | [4] 108% | [5] 105% | [6] 101% | [7] 113% | [8] 109% | [9] 110% | [10] 91.1% | [11] 102% | [12] 108% | [13] 103% | [14] 98.2% | [15] 113% | [16] 96.3% | [17] 104%

Cc1ccc(Nc2nc(NCCO)c3ccccc3n2)cc1C
active: [3] 9.74% | [6] -0.684% | [8] -9.61% | [12] -35.8% | [17] 9.68%
inactive: [1] 19% | [2] 19.7% | [4] 25.6% | [5] 50.6% | [7] 20.2% | [9] 36.1% | [10] 55.9% | [11] 37.7% | [13] 13.5% | [14] 24.4% | [15] 16.5% | [16] 11.6%

Clc1ccc(-c2nc(Br)cn3ccnc23)cc1
inactive: [1] 92.2% | [2] 93.4% | [3] 86.8% | [4] 90.4% | [5] 112% | [6] 88.5% | [7] 74.3% | [8] 82.8% | [9] 91.3% | [10] 54.4% | [11] 84.1% | [12] 111% | [13] 91.5% | [14] 64.1% | [15] 77.8% | [16] 104% | [17] 86.6%

CC(C)N=C1CCCC1C(=S)SSC(=S)C1CCCC1=NC(C)C (configuration not stated)
inactive: [1] 47.7% | [2] 59.5% | [3] 61.7% | [4] 93.9% | [5] 53.8% | [6] 110% | [7] 52.8% | [8] 44.8% | [9] 75.9% | [10] 47% | [11] 82.2% | [12] 61.7% | [13] 74.9% | [14] 56.9% | [15] 51.4% | [17] 101%

CC(C)N1CCN(c2ccncc2S(=O)(=O)N2CCN(C)CC2)CC1
inactive: [1] 93.5% | [2] 102% | [3] 103% | [4] 96.9% | [5] 96.1% | [6] 103% | [7] 119% | [8] 110% | [9] 105% | [10] 96.2% | [11] 107% | [12] 101% | [13] 105% | [14] 94.1% | [15] 100% | [16] 106% | [17] 99.1%

[O-]/[N+](=C\c1ccccc1)CC1(O)CCCCC1
inactive: [1] 99.5% | [2] 97.2% | [3] 99.5% | [4] 95.8% | [5] 95.9% | [6] 113% | [7] 125% | [8] 111% | [9] 98.2% | [10] 106% | [11] 111% | [12] 100% | [13] 94.2% | [14] 92.7% | [15] 117% | [16] 115% | [17] 100%

COc1ccc(C2=NN(C=O)C(c3ccc(OS(=O)(=O)c4ccc(C)cc4)c(OC)c3)C2)cc1 (configuration not stated)
inactive: [1] 23.5% | [2] 40.3% | [3] 59.6% | [4] 89.9% | [5] 40.5% | [6] 84.3% | [7] 79.1% | [8] 60.8% | [9] 60.1% | [10] 40.3% | [11] 46.4% | [12] 14.1% | [13] 48.3% | [14] 40.2% | [15] 45.8% | [16] 74.1% | [17] 54.5%
